Measured values taken from PMC4336329 (PLoS ONE, 2015).
Hit rate of the full screen: of about 310,000 compounds, about 2,200 (0.71%) showed an effect of 50% or more. The effect is printed as a negative number. This excerpt belongs to a sample that is enriched for strong results.

target: human ether-à-go-go-related gene (hERG) potassium channel (human, UniProt Q12809); assay: primary screen, population patch clamp on CHO cells stably expressing hERG; higher = less effect of the substance
Sequence (Q12809 whole entry, looked up): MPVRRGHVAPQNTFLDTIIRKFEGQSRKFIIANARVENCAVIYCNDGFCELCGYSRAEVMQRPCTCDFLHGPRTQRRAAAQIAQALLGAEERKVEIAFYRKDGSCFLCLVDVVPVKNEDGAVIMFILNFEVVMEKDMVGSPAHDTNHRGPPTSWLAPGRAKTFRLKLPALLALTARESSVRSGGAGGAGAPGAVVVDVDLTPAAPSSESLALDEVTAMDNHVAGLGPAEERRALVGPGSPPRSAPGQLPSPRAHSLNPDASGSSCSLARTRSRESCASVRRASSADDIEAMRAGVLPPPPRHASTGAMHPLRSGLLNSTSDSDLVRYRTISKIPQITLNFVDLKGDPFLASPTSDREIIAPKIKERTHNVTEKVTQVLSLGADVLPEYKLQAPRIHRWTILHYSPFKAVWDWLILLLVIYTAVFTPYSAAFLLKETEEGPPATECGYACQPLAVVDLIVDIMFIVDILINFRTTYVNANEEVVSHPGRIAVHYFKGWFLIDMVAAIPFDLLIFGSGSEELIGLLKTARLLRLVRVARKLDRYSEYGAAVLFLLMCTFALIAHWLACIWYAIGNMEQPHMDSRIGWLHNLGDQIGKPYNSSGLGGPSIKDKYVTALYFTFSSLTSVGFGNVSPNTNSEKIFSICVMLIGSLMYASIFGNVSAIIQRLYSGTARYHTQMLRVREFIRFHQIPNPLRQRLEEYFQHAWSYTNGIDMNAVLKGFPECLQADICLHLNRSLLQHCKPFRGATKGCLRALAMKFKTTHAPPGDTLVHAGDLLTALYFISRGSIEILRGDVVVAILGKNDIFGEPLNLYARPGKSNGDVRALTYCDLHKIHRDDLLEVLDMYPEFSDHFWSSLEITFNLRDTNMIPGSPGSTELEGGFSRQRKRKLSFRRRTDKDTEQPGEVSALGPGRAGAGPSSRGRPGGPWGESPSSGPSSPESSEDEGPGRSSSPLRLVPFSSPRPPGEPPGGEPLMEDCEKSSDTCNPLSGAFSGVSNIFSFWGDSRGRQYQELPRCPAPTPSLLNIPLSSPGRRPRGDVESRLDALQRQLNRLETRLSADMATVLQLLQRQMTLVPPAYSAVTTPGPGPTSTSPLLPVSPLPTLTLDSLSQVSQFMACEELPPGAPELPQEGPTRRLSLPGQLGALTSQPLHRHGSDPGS

Row | Structure (SMILES) | hERG current change (%, negative = inhibition) at 1uM
1 | COc1ccccc1CC(=O)Nc1ccc([N+](=O)[O-])cc1OC | 8.75%
2 | Cc1ccc(NC(=O)c2cc(C)on2)cc1 | 6.42%
3 | O=C1NC(=O)C(CCc2ccncc2)(CCc2ccncc2)C(=O)N1CCc1ccccc1 | -23.1%
4 | COc1ccc(CN2CCC(n3nccc3NC(=O)c3cccc(F)c3)CC2)cc1O | -81.5%
5 | CC(C)CN1CCC(=O)N([C@H](CO)c2ccccc2)CC1 | 12.6%
6 | c1ccc(CN2CCC(Nc3nc(-c4ccccc4)nc4ccccc34)CC2)cc1 | 4.83%
7 | COc1ccc(C(=O)C2CN(C)CC2c2ccc(Cl)cc2)cc1 (centres unmarked) | -18.3%
8 | c1ccc(CC(Nc2ccccn2)c2ccccc2)cc1 (centres unmarked) | -10.6%
9 | COc1ccc(NC(=O)c2ccc(-n3cccn3)nc2)c(OC)c1 | 17.4%
10 | CC(C)n1c(N2CCN(CC(=O)NCc3cccs3)CC2)nc2ccccc21 | -30.9%
11 | COc1ccc(CC(=O)NCC2CCCN(Cc3cccc(C(F)(F)F)c3)C2)cc1 (centres unmarked) | 5.75%
12 | O=C(/C=C/c1ccc([N+](=O)[O-])cc1)N1CCN(Cc2ccccc2)CC1 | -63.8%
13 | COc1ccc(CCNc2nc(-c3cccnc3)nc3ccccc23)cc1OC | 9.94%
14 | CC(C(=O)N1CCc2ccccc21)N1CCN(Cc2ccc(Cl)cc2)CC1 (centres unmarked) | -30.9%
15 | COc1ccc(N2CCN(C(=O)c3ccc(Br)cc3)CC2)c([N+](=O)[O-])c1 | -30.1%
16 | C=CCc1ccc(OCC(O)CN2CCN(Cc3ccc(Cl)cc3)CC2)c(OC)c1.Cl (centres unmarked) | -55.3%
17 | COC(=O)/C=c1/s/c(=C(/C#N)C(=O)N2CCCCC2)n(-c2ccccc2)c1=O | 9.76%
18 | O=C(COc1ccc2ccc(=O)oc2c1)NCCc1c[nH]c2ccc(F)cc12 | 12.5%
19 | COc1ccc(C[C@H]2CN3C(=NC[C@@H]3Cc3ccc(O)cc3)N2C[C@H](C)NC(=O)c2ccc(C)c(Br)c2)cc1 | -60.1%
20 | CC1CC(C)CN(S(=O)(=O)c2ccc(Oc3ccc([N+](=O)[O-])cc3)cc2)C1 (centres unmarked) | 14.4%
21 | CC(OC(=O)c1cccs1)C(=O)NC1CCCCC1C (centres unmarked) | -66.1%
22 | Cn1cc(/C=N/NC(=O)c2ccc(C#N)cc2F)c2ccccc21 | 12.6%

Row | Structure (SMILES) | hERG current change (%, negative = inhibition) at 1uM
23 | COc1cccc(CCN2CCC(CNS(=O)(=O)c3cc(-c4cc(C)no4)ccc3OC)CC2)c1 | -66.3%
24 | CCc1ccc(CNCc2cccnc2)cc1 | 9.07%
25 | Cc1ccc(C(=O)N(C)Cc2ccc(N3CCOCC3)cc2)cc1S(=O)(=O)NCc1ccccc1 | 1.2%
26 | COc1ccc(NS(=O)(=O)c2ccc(NS(C)(=O)=O)cc2)cc1 | 6.82%
27 | N#Cc1cncc(-c2ccc3c(c2)OCCOCCOCCOCCOCCO3)n1 | -95.2%
28 | CCN1CCN(c2ncnc3sc(C)c(-c4ccccc4)c23)CC1 | -25.9%
29 | O=C(CSc1nnc(-c2ccccc2)n1-c1ccccc1)NCc1ccco1 | 7.59%
30 | COc1cc(Nc2c3c(nc4ccccc24)CCCC3)cc(OC)c1OC | -48.3%
31 | COc1cc2c(cc1OC)C(NC(=O)c1ccc(C)cc1)CC2=O (centres unmarked) | 7.58%
32 | O=C(CN1CCN(CC(=O)Nc2ccccc2Cl)CC1)Nc1ccc(F)c(F)c1 | -74%
33 | CN(C)CCn1cnc2c(c1=N)C(c1ccccc1)c1ccc3ccccc3c1O2 (centres unmarked) | -78.1%
34 | Cc1nc2ccccc2n1CCc1nc2c3ccccc3nc(SCC#N)n2n1 | -0.451%
35 | O=C(CNC(=O)c1ccc(F)cc1)c1ccc(Cl)cc1 | 19.6%
36 | Cc1ccc(Cl)cc1NC(=O)CCS(=O)(=O)c1cccc2nonc12 | 10.8%
37 | Cc1ccc(C(=O)c2coc3ccc(O)c(CN4CCN(C)CC4)c23)cc1 | -25.5%
38 | CCOc1ccc(NC(=O)CN2CCN(Cc3c(F)cccc3F)CC2)cc1 | -50.7%
39 | O=S(=O)(c1ccccc1)c1nc(-c2ccco2)oc1N1CCCCCC1 | 11.4%
40 | COc1ccc(N2CCN(CC(O)COC(C)(C)C)CC2)cc1.O=C(O)C(=O)O (centres unmarked) | 12.5%
41 | CCCCCn1c(SCC(=O)OCC)nc2cc(C(=O)NCc3ccco3)ccc2c1=O | 12.8%
42 | COC(=O)c1sccc1NC(=O)Nc1cccc(F)c1 | 9.69%
43 | CC(=O)Nc1ccc(OCC(O)CN2C(C)CCCC2C)cc1.Cl (centres unmarked) | 15.2%
44 | Cc1ccn2c(=O)nc(SCC(=O)N3CCCCCC3)nc2c1 | 19.6%

Row | Structure (SMILES) | hERG current change (%, negative = inhibition) at 1uM
45 | Cc1cc(Cn2nnc3ccccc32)c(O)c(C(C)(C)C)c1 | 23.6%
46 | CN(CCC#N)C(=O)COc1ccc(Br)cc1Cl | 3.5%
47 | CC1CN(C(=O)COc2ccc3c(-c4ccccc4)cc(=O)oc3c2)CC(C)O1 (centres unmarked) | 10.8%
48 | O=C(c1ccco1)N1CCN(C(=O)c2ccc(-c3cccc(C(F)(F)F)c3)o2)CC1 | -63.5%
49 | O=C(NCCN1CCN(C(=O)c2ccc(F)cc2)CC1)C(=O)NCc1ccccc1 | -75.1%
50 | CCN(CC)CCOC(=O)CCc1cccc2ccccc12.O=C(O)C(=O)O | -3.77%
51 | O=C(CCN1CCN(Cc2ccccc2)CC1)Nc1cccc(Cl)c1 | -45%
52 | NC(=O)c1ccc(NC(=O)c2cccc(Oc3ccccc3)c2)cc1 | 12.5%
53 | CN1C2CCC1CC(OC(=O)c1ccc(Cl)cc1)C2.Cl (centres unmarked) | -9.75%
54 | CC1(c2ccc(OC(F)F)cc2)NC(=O)N(CC(=O)Nc2ccc(OC(F)F)cc2)C1=O (centres unmarked) | -100%
55 | COc1ccc(CCNC(=O)C(C)n2nc(C)n3c(cc4occc43)c2=O)cc1OC (centres unmarked) | 12.2%
56 | CC1(C)Oc2ccc3ccc(=O)oc3c2C(N2CCCCC2)C1O (centres unmarked) | 0.376%
57 | CN1/C(=C\C(=O)c2ccco2)C(C)(C)c2ccccc21 | 4.59%
58 | O=C(Nc1c(C(=O)N2CCN(c3ccccn3)CC2)oc2ccccc12)c1ccc([N+](=O)[O-])cc1 | -4.07%
59 | COc1nc(-c2ccccc2)ccc1-c1noc(COc2ccccc2)n1 | 17.7%
60 | O=[N+]([O-])c1ccc(C(O)CN2CCN(c3ccccc3)CC2)cc1 (centres unmarked) | -2.31%
61 | Cc1cc(OCC(=O)NC2CCN(Cc3ccccc3)CC2)c2c(C)c(C)c(=O)oc2c1 | 7.38%
62 | CCCNC(=O)CCC(NS(=O)(=O)c1ccc(C)cc1)C(=O)NCCC (centres unmarked) | 7.66%
63 | CCOC(=O)N/N=C/c1cccnc1 | 5%
64 | O=C(C1CC(=O)N(c2ccc(F)cc2)C1)N1CCN(c2ccccc2)CC1 (centres unmarked) | -13.6%
65 | COc1ccc(C2c3ccc(O)cc3Oc3ncn4nc(-c5ccccn5)nc4c32)cc1 (centres unmarked) | 18.3%
66 | COc1ccccc1-c1ccc(=O)n(CC(=O)NCc2cccs2)n1 | 15.8%

Row | Structure (SMILES) | hERG current change (%, negative = inhibition) at 1uM
67 | c1ccc(-c2noc(-c3ccc4c(c3)OCO4)n2)nc1 | 14.3%
68 | Cn1c(SCC(=O)NC2CC2)nnc1-c1ccccc1 | 6.86%
69 | O=C(CN1C(=O)NC2(CCCCC2)C1=O)NCCC1=CCCCC1 | 14.5%
70 | O=C(Nc1ncnc2sc3c(c12)CCCCC3)c1ccc(F)cc1 | 14.2%
71 | Cc1ccc(CSCc2ccc(C(=O)NCCCN3CCOCC3)o2)cc1 | -21.2%
72 | C=CCc1ccccc1OCC(O)CN1CCN(c2ccc(OC)cc2)CC1.Cl (centres unmarked) | -27.3%
73 | CCN(CC)CCSc1nnc2c3cc(F)ccc3n(Cc3ccccc3)c2n1 | -53.8%
74 | O=C(Cn1ccc([N+](=O)[O-])n1)N1CCCCCC1 | 13.1%
75 | CCC(=O)c1ccc(OCC(O)CNCc2ccc(F)cc2)cc1 (centres unmarked) | -12.8%
76 | NC(=O)CSc1n[nH]c(=O)n1CCc1ccccc1 | 10.4%
77 | Nc1cc(=O)[nH]c(SCC(=O)Nc2ccc(Cl)c(Cl)c2)n1 | 1.55%
78 | COc1cccc(C(=O)C2CCCN(Cc3cccc(C)n3)C2)c1 (centres unmarked) | -30.1%
79 | O=C1NC(Cc2ccccc2)c2nc3ccc(Cl)cc3c(=O)n2-c2ccc(Cl)cc21 (centres unmarked) | 10.4%
80 | O=C1CC(c2ccc(Cl)cc2)CC(O)=C1C=NCCO (centres unmarked) | 10.6%
81 | CC(=O)C1=C(NC(=O)c2ccc(F)cc2)CC2C1C2(C)C (centres unmarked) | 9.7%
82 | CCc1ccc(NC(=O)CN2CCC(C(=O)c3ccc(OC)cc3)CC2)cc1 | -3.64%
83 | O=C(NCC1CCCN(Cc2cccc(C(F)(F)F)c2)C1)c1ccc(F)cc1 (centres unmarked) | -5.71%
84 | Cl.OC(COc1ccc(Cl)cc1)CN1CCCCC1 (centres unmarked) | -29.8%
85 | Cc1ccc(NC(=O)CSc2nnc(-c3cccnc3)n2-c2ccc(C)cc2)cc1 | 2.22%
86 | COc1ccccc1N1CCN(Cc2ccc(F)cc2)CC1 | 6.42%
